# Test results published in PubChem BioAssay.
# Active and inactive are the calls of the source.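 The calls were made as follows: active = Her2 level under about 52% in both replicate screens, with viability over 70% of control (limit read from the data); inconclusive = Her2 under the limit in one screen only, or viability under 70%; inactive = Her2 level above the set limit.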
# System: not listed separately
# Assay: Her2 expression decrease, cell viability multiplex – SKBR3 breast tumor cells, AlphaScreen, ATP viability, primary screen (AID 461);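 as to Her2 level: lower value means less Her2 protein in the cells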;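 as to viability: percent of carrier control wells set as 100% viability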
# Conditions: SKBR3 Her2 protein level, 18-24 h, measured here: SKBR3 viability, ATP luminescence, at 10 µM
row,SMILES,viability
1,O=c1[nH]c2ccccc2nc1NCCN1CCOCC1,97.5%
2,c1ccc(Nc2ccccc2Nc2ccccn2)nc1,138%
3,COc1ccc(-n2c(COc3cccc(C)c3)nnc2SCC(=O)NCc2ccco2)cc1,126%
4,C=CCc1cc(C(=O)N2CCCCC2)ccc1O,104%
5,CCCC(=O)Nc1ccc2oc(-c3cccnc3)nc2c1,109%
6,Cc1ccccc1-n1c(=O)cc(N2CCN(C(=O)c3ccco3)CC2)[nH]c1=O,86%
7,O=C(O)CN1C(=O)C2(OCCCO2)c2ccccc21,86.5%
8,CC(C)(C)C(=O)/C=C(\N)c1ccccn1,102%
9,CCOC(=O)C1CCCN(c2c(N3CCN(c4ccccn4)CC3)c(=O)c2=O)C1 (stereo not given),86.5%
10,CC1CCN(S(=O)(=O)c2ccc(S(=O)(=O)NCC(=O)C(C)(C)C)cc2)CC1,108%
11,O=C(CSc1nnc2scc(-c3ccccc3)n12)N1CCN(Cc2ccccc2)CC1,89%
12,CC1(C)CNC(=O)CC(C)(C)N1O,90%
13,Cc1cc(NC(=O)CCOc2ccccc2)no1,85.5%
14,CCOc1ccc2cc(C#N)c(SCC(=O)N3CCCC3)nc2c1,71.5%
15,COc1cccc(Oc2cnc(N)nc2-c2ccc(OC)cc2O)c1,91.5%
16,CCOC(OCC)P(=O)(C(C)C)C(C)C,87%
17,O=C1C(C=NCCCn2ccnc2)=C(O)c2ccccc21,83%
18,CCCN(S(=O)(=O)c1ccc(OCC)cc1)S(=O)(=O)c1cccs1,89%
19,N#Cc1nc(COc2ccc(Br)cc2)oc1N1CCCC1,99%
20,CCOC(=O)N1CCN(Cc2cc(=O)oc3ccc4ccccc4c23)CC1,91.5%

row,SMILES,viability
1,COc1ccc(OC)c(C2C3=C(CCCC3=O)Nc3c2c(=O)n(C)c(=O)n3C)c1 (stereo not given),106%
2,CCOc1ccc(C2CC(=O)NC3=C2C(=O)CCC3)cc1Cl (stereo not given),108%
3,COc1ccc2nc(NC(=O)c3ccoc3C)sc2c1,99%
4,O=C(NCC(=O)N1CCC(N2CCCCC2)CC1)C1CCCCC1,88.5%
5,O=C(NCCN1CCOCC1)c1ccc2c(c1)N(Cc1ccccc1)C(=O)CS2,89.5%
6,CCC(c1nnnn1Cc1ccco1)N(CCc1ccccc1)Cc1cc2cccc(C)c2[nH]c1=O (stereo not given),105%
7,CC(C)=CCCC(C)N(C=O)C(C)CCC=C(C)C (stereo not given),84.5%
8,Cc1c(C(=O)NCc2cccnc2)oc2ccc(S(=O)(=O)N3CCCCC3)cc12,71.5%
9,Cc1ccc(C(C)C)c(OCCn2c(=O)oc3ccccc32)c1,89%
10,CCn1nc(C(=O)OCC(=O)N2CCc3ccccc32)c2ccccc2c1=O,99.5%
11,COC(=O)c1cc(-c2c(C)oc3cc(O)ccc3c2=O)c(C)o1,100%
12,CCOC(=O)N1CCN(S(=O)(=O)c2ccc(OCC)c(C)c2)CC1,110%
13,CC1CC(=O)C2=C(C1)OC(N)=C(C#N)C2c1coc2ccccc2c1=O (stereo not given),108%
14,COc1ccc(-c2nnc(SCCC(=O)O)n2-c2ccccc2)cc1,113%
15,CCCCn1c(SCC(=O)Nc2ccc(OC)cc2)nc2ccc(N3CCOCC3)cc2c1=O,94.5%
16,CCOC(=O)c1cc2cc(F)ccc2nc1C,103%
17,Cc1nc2ccccn2c1C(=O)NCCCN1CCOCC1,91.5%
18,Cc1cc(-c2ccccc2)c2c3c(cn2n1)c(=O)n(C)c(=O)n3C,108%
19,CCOC(=O)N1CCC(O)(c2cc(C)c(C)cc2C)CC1,102%
20,O=C(C1CCCN(S(=O)(=O)c2cccnc2)C1)N1CCN(c2ccccn2)CC1 (stereo not given),93.5%

# Target: Receptor tyrosine-protein kinase erbB-2 (Homo sapiens) (UniProt P04626)
# Assay: as above
# Conditions: 18-24 h, at 10 µM, stronger effect = lower value
# Chain of Receptor tyrosine-protein kinase erbB-2 (Homo sapiens) (P04626 whole entry, looked up): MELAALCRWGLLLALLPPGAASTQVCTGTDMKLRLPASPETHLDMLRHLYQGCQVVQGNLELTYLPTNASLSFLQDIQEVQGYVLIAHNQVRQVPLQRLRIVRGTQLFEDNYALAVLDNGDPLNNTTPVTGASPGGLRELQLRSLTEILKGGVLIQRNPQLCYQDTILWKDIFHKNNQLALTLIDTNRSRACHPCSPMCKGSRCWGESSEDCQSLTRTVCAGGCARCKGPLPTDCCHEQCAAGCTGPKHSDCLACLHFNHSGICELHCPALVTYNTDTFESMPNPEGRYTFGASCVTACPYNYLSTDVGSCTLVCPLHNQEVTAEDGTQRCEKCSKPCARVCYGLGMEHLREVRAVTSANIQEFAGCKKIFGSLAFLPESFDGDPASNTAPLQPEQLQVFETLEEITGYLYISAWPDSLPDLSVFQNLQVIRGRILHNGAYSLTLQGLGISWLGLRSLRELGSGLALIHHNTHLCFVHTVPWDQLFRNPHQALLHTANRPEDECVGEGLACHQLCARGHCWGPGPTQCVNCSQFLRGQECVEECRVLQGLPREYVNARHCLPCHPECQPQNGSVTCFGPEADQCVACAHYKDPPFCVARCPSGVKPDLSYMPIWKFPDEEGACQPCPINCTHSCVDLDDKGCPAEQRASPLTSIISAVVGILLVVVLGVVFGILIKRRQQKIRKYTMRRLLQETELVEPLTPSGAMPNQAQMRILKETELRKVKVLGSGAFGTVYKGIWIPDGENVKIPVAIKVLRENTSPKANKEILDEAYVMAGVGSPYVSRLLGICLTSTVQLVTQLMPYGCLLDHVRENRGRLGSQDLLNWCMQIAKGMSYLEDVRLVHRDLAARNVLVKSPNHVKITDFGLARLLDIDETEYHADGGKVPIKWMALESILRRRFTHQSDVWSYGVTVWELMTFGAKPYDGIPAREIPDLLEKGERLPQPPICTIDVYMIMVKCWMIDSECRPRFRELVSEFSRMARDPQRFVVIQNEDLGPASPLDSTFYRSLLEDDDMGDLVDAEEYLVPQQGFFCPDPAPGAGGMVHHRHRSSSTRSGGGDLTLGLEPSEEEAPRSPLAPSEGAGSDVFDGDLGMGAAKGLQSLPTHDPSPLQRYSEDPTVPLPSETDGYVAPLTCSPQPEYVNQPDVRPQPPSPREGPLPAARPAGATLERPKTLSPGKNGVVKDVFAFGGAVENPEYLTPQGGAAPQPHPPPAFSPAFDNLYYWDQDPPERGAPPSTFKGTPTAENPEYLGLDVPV
row,SMILES,Her2 level
1,O=c1[nH]c2ccccc2nc1NCCN1CCOCC1,87.5% (inactive)
2,c1ccc(Nc2ccccc2Nc2ccccn2)nc1,108% (inactive)
3,COc1ccc(-n2c(COc3cccc(C)c3)nnc2SCC(=O)NCc2ccco2)cc1,91% (inactive)
4,C=CCc1cc(C(=O)N2CCCCC2)ccc1O,100% (inactive)
5,CCCC(=O)Nc1ccc2oc(-c3cccnc3)nc2c1,94% (inactive)
6,Cc1ccccc1-n1c(=O)cc(N2CCN(C(=O)c3ccco3)CC2)[nH]c1=O,100% (inactive)
7,O=C(O)CN1C(=O)C2(OCCCO2)c2ccccc21,102% (inactive)
8,CC(C)(C)C(=O)/C=C(\N)c1ccccn1,94.5% (inactive)
9,CCOC(=O)C1CCCN(c2c(N3CCN(c4ccccn4)CC3)c(=O)c2=O)C1 (stereo not given),104% (inactive)
10,CC1CCN(S(=O)(=O)c2ccc(S(=O)(=O)NCC(=O)C(C)(C)C)cc2)CC1,97% (inactive)
11,O=C(CSc1nnc2scc(-c3ccccc3)n12)N1CCN(Cc2ccccc2)CC1,97.5% (inactive)
12,CC1(C)CNC(=O)CC(C)(C)N1O,129% (inactive)
13,Cc1cc(NC(=O)CCOc2ccccc2)no1,96.5% (inactive)
14,CCOc1ccc2cc(C#N)c(SCC(=O)N3CCCC3)nc2c1,112% (inactive)
15,COc1cccc(Oc2cnc(N)nc2-c2ccc(OC)cc2O)c1,74.5% (inactive)
16,CCOC(OCC)P(=O)(C(C)C)C(C)C,87% (inactive)
17,O=C1C(C=NCCCn2ccnc2)=C(O)c2ccccc21,82.5% (inactive)
18,CCCN(S(=O)(=O)c1ccc(OCC)cc1)S(=O)(=O)c1cccs1,100% (inactive)
19,N#Cc1nc(COc2ccc(Br)cc2)oc1N1CCCC1,90% (inactive)
20,CCOC(=O)N1CCN(Cc2cc(=O)oc3ccc4ccccc4c23)CC1,86% (inactive)

row,SMILES,Her2 level
1,COc1ccc(OC)c(C2C3=C(CCCC3=O)Nc3c2c(=O)n(C)c(=O)n3C)c1 (stereo not given),108% (inactive)
2,CCOc1ccc(C2CC(=O)NC3=C2C(=O)CCC3)cc1Cl (stereo not given),97.5% (inactive)
3,COc1ccc2nc(NC(=O)c3ccoc3C)sc2c1,87.5% (inactive)
4,O=C(NCC(=O)N1CCC(N2CCCCC2)CC1)C1CCCCC1,108% (inactive)
5,O=C(NCCN1CCOCC1)c1ccc2c(c1)N(Cc1ccccc1)C(=O)CS2,111% (inactive)
6,CCC(c1nnnn1Cc1ccco1)N(CCc1ccccc1)Cc1cc2cccc(C)c2[nH]c1=O (stereo not given),77.5% (inactive)
7,CC(C)=CCCC(C)N(C=O)C(C)CCC=C(C)C (stereo not given),94% (inactive)
8,Cc1c(C(=O)NCc2cccnc2)oc2ccc(S(=O)(=O)N3CCCCC3)cc12,89% (inactive)
9,Cc1ccc(C(C)C)c(OCCn2c(=O)oc3ccccc32)c1,133% (inactive)
10,CCn1nc(C(=O)OCC(=O)N2CCc3ccccc32)c2ccccc2c1=O,106% (inactive)
11,COC(=O)c1cc(-c2c(C)oc3cc(O)ccc3c2=O)c(C)o1,90.5% (inactive)
12,CCOC(=O)N1CCN(S(=O)(=O)c2ccc(OCC)c(C)c2)CC1,88.5% (inactive)
13,CC1CC(=O)C2=C(C1)OC(N)=C(C#N)C2c1coc2ccccc2c1=O (stereo not given),88.5% (inactive)
14,COc1ccc(-c2nnc(SCCC(=O)O)n2-c2ccccc2)cc1,96.5% (inactive)
15,CCCCn1c(SCC(=O)Nc2ccc(OC)cc2)nc2ccc(N3CCOCC3)cc2c1=O,86% (inactive)
16,CCOC(=O)c1cc2cc(F)ccc2nc1C,112% (inactive)
17,Cc1nc2ccccn2c1C(=O)NCCCN1CCOCC1,94.5% (inactive)
18,Cc1cc(-c2ccccc2)c2c3c(cn2n1)c(=O)n(C)c(=O)n3C,83% (inactive)
19,CCOC(=O)N1CCC(O)(c2cc(C)c(C)cc2C)CC1,95.5% (inactive)
20,O=C(C1CCCN(S(=O)(=O)c2cccnc2)C1)N1CCN(c2ccccn2)CC1 (stereo not given),122% (inactive)
